HIF activator: HIF pathway transcriptional activators, primary screen, cell-based, U2OS HRE-luciferase, luminescence | U2OS HRE-luciferase reporter; normalized: DMSO 0%, desferrioxamine 100% | activation, % at 7.5 µM (by protocol) | 300,000 tested, 0.32% active;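 active means mean activation of at least 10% of the iron chelator positive control signal, with at least half of replicates also reaching 10%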
Rce1 inhib: yeast Rce1p protease inhibitors, primary screen, biochemical, fluorescence, cell-free homogeneous. CAAX prenyl protease 2 (Saccharomyces cerevisiae (strain ATCC 204508 / S288c)), Q03530. yeast membranes, quenched prenylated peptide cleavage fluorescence. calls only. 290,000 tested, 0.27% active. AID 2563, 2010;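 active means fall in fluorescence gain of 50% or more versus controls, with final raw signal at or below 3038400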
Target sequence (Q03530 whole entry, looked up): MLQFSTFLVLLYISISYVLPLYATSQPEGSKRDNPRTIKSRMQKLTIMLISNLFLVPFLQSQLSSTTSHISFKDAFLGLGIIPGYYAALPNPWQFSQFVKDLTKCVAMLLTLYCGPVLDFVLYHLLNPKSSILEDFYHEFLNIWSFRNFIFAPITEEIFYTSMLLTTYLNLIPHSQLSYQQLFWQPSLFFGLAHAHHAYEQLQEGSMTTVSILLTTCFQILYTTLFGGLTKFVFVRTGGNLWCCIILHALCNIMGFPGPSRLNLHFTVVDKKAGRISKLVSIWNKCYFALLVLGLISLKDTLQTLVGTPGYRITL
AI-2 QS modul: Vibrio harveyi AI-2 quorum sensing modulators, primary screen, JMH597 strain, luminescence/OD600 ratio | Vibrio harveyi JMH597 AI-2 luminescence/OD600 ratio, 9 h; stronger effect = lower value; strain lacks LuxN and CqsS sensors; 0 = neutral-control median | activity change, % at 7.5 µM | 300,000 tested, 0.4% active | AID 2094, 2009; in the data active means activity change below about -75%, passing the limit was not always enough;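 further: luminescence divided by OD600 gain over 9 h not by final OD600 alone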
C2C12 statin: suppressors of statin myotoxicity in C2C12 myotubes, primary screen, cell-based, single point, plate reader; AID 602340, 2012; 330,000 tested, 0.78% active; rescue of ATP level, % at 7.49 µM; C2C12 myotubes + simvastatin, ATP luminescence, 48 h; scaled: DMSO 0, geranylgeraniol control 100;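 active means mean ATP rescue above about 67%, or every replicate alone reaching that limit, limit read from the data, passing the limit was not always enough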;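 further: myotubes were challenged with 10 µM simvastatin during compound exposure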
PGC1a acetyl inh: inhibitors of PGC1a acetylation signal, primary screen, cell-based, U2OS, AlphaScreen, inhibitor mode | AlphaScreen anti-acetyl-lysine; with virally co-expressed GCN5 acetyltransferase | inhibition, % at 15.6 µM | 350,000 tested, 0.17% active;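 active means every replicate shows inhibition of at least 40%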
Hits are given with their value; . = inactive; / = no result shown; + = active, no number; ! = repeats disagree. Hits are enriched below; roughly 1.3% of the tested compounds scored in any of these assays.

SMILES	HIF activator	Rce1 inhib	AI-2 QS modul	C2C12 statin	PGC1a acetyl inh
C[C@H]1CN([C@@H](C)CO)C(=O)c2cc(NS(C)(=O)=O)ccc2O[C@H]1CN(C)C(=O)Nc1ccc2c(c1)OCO2	/	/	/	.	.
CCOCCCNC(=O)CN1C(=O)COc2ccc(S(=O)(=O)N3CCCCCC3)cc21	.	.	.	.	.
N#Cc1ccccc1OCCCN1CCC(Cc2ccccc2)CC1	45	.	.	.	/
O=[N+]([O-])c1ccc(OCCCCCN2CCOCC2)cc1	.	.	.	.	.
CCc1ccc(NC2=NCC(c3ccccc3)S2)cc1 (configuration not stated)	.	.	-95	/	.
O=C(NCc1cccs1)C1CC(=O)N(C2CCCC2)C1 (configuration not stated)	214	.	.	.	.
N#CCCN1CCNCC1	.	.	.	132	.
COc1ccccc1-c1coc2c(CN3CCN(C)CC3)c(O)ccc2c1=O	.	+	.	.	.
CCOC(=O)C[C@H]1c2ccccc2S(=O)(=O)N1Cc1cc(OC)c(OC)c(OC)c1	.	+	.	/	.
Cc1ccc(Oc2coc3cc(O)ccc3c2=O)cc1	.	.	-94	.	.
CC(C)C[C@H]1CNC(=S)N1CC1CCCN1C[C@H](Cc1ccccc1)N1C[C@H](Cc2ccc(O)cc2)N(CC2CCCCCC2)C1=S (some centres not stated)	/	/	/	.	51
COc1ccc(CN(C)C[C@H]2Oc3ccc(NS(=O)(=O)c4ccc(Cl)cc4)cc3CC(=O)N([C@H](C)CO)C[C@H]2C)cc1	/	/	/	.	.
Cc1ccc(S(=O)(=O)/N=C(/NC(=S)Nc2ccccc2)c2ccccc2)cc1	.	.	.	.	.
Cc1ccc(C(=O)O/N=C(\N)Cc2ccc([N+](=O)[O-])cc2)c(Cl)c1	.	.	.	.	.
COc1ccc2c3c(n(C)c2c1)[C@H](CO)NCC31CCN(Cc2cc(-c3ccccc3)on2)CC1	/	/	/	/	69
COc1ccc(S(=O)(=O)N2CCOCC2)cc1C(C)C	.	.	.	.	.
Cc1cccc(N2CCc3c2nc2ccc(Br)cc2c3N)c1	.	+	.	.	.
CO[C@H]1CN(C)C(=O)c2ccc(NC(=O)C3CC3)cc2OC[C@@H](C)N(C(=O)C2CCOCC2)C[C@H]1C	/	/	/	.	/
CNC[C@@H]1Oc2ccc(NC(=O)Nc3ccc(OC)cc3)cc2CC(=O)N([C@@H](C)CO)C[C@H]1C	/	/	/	.	.
O=C(C(Cc1ccccc1)N1C(=O)c2ccccc2C1=O)N1c2ccccc2CCc2ccccc21 (configuration not stated)	.	+	.	/	.
COC(=O)c1ccc(CSc2nnc(Nc3ccc(C)cc3)s2)o1	.	.	.	95	.
COc1ccc(NC(=O)N(C)C[C@H]2Oc3ccc(NS(=O)(=O)c4ccc(OC)cc4)cc3C(=O)N([C@@H](C)CO)C[C@H]2C)cc1	/	/	/	73	.
O=S(=O)(N[C@@H]1CCCN(Cc2ccc(OCCO)cc2)C1)c1cc(C(F)(F)F)ccc1Cl	/	/	/	/	.
COc1ccc(S(=O)(=O)Nc2ccc3c(c2)C(=O)N([C@H](C)CO)C[C@H](C)[C@H](CN(C)Cc2ccc(Cl)c(Cl)c2)OCCCC[C@@H](C)O3)cc1	/	/	/	79	.
C[C@@H]1CCCCO[C@H](CN(C)C(=O)Nc2cccc3ccccc23)[C@H](C)CN([C@@H](C)CO)C(=O)c2cc(NC(=O)Nc3ccc4c(c3)OCO4)ccc2O1	/	/	/	122	.
SMILES	HIF activator	Rce1 inhib	AI-2 QS modul	C2C12 statin	PGC1a acetyl inh
Cc1ccc(NC(=S)NC(=O)C2CC2)cc1Cl	/	.	.	.	.
N#Cc1nc(-c2cccs2)oc1NCc1ccccc1	.	.	-91	.	.
COc1ccc2c3c(n(C)c2c1)[C@H](CO)N(C(=O)C1CCCC1)CC31CN(C(=O)CC2CC2)C1	/	/	/	/	.
C[C@@H]1CCCCO[C@@H](CN(C)C(=O)CCC(F)(F)F)[C@@H](C)CN([C@H](C)CO)C(=O)c2cc(NS(=O)(=O)c3cn(C)cn3)ccc2O1	/	/	/	/	.
C[C@@H]1CN([C@@H](C)CO)C(=O)c2cc(NS(=O)(=O)c3ccc(F)cc3)ccc2O[C@@H](C)CCCCO[C@H]1CN(C)Cc1ccc(C(=O)O)cc1	/	/	/	/	.
Fc1ccc(NC(=S)Nc2ccc(F)c(Cl)c2)cc1Cl	.	.	.	69	.
COc1ccc2c3c([nH]c2c1)[C@@H](CO)N(C(=O)C1CCC1)CC31CN(S(C)(=O)=O)C1	/	/	/	/	.
COc1ccc(-n2c(C)cc(C)c(C(C)=O)c2=S)cc1	.	.	.	/	/
COCCC(=O)NC12CC3CC(CC(C3)C1)C2	.	.	.	.	.
CN1C(=O)c2cc(NC(=O)c3ccc(F)c(F)c3)ccc2OC[C@H]2O[C@@H](CC(=O)N[C@@H]3CCN(Cc4ccccc4)C3)CC[C@H]21	/	/	/	.	/
O=S(=O)(Nc1ccc(Nc2ccccc2)cc1)c1ccc(F)cc1	.	.	-95	.	/
CC1CCc2sc3nc(NCc4ccco4)n4ncnc4c3c2C1 (configuration not stated)	.	.	.	.	.
Cc1ccc(C(=O)O/N=C(\N)Cc2cccs2)c(Cl)c1	.	.	-88.7	/	/
Oc1ccc(N=Nc2ccc3c(c2)OCCO3)c2cccnc12	14	.	.	/	.
Cc1ccc(NC(=S)N/C(=N/S(=O)(=O)c2ccccc2)c2ccccc2)cc1	10	.	.	.	.
CC(=O)Nc1cc(C(F)(F)F)ccc1Oc1cccc(Br)c1	.	+	.	.	.
CCN1CCN(c2nc3sc4c(c3c3ncnn23)CC(C)CC4)CC1 (configuration not stated)	.	.	.	126	.
CC(C)CC(NC(=O)C1CCC(C)CC1)C(=O)Nc1cccnc1 (configuration not stated)	.	.	.	108	.
CCS(=O)(=O)N1CCC(C(=O)NCCCN2CCC(Cc3ccccc3)CC2)CC1	.	.	.	.	.
Cc1ncc(CO)c(/C=N/Nc2ccc(C(F)(F)F)cn2)c1O	9.6	.	.	/	.
O=C(NCC(c1ccco1)N1CCCC1)c1ccc(Cl)cc1 (configuration not stated)	.	.	.	92	.
CCN(CC)S(=O)(=O)c1ccc(N/N=C/c2cc(OC)c(OC)cc2OC)nc1	.	.	.	/	.
Cc1ccc(C2C(=O)N(C3CCC(C)CC3)CC(=O)N2C2CCCC2)cc1 (configuration not stated)	.	.	.	124	.
CC(C)(C)NC(=O)Cn1nc(C(F)(F)F)c2c1CCCC2	.	.	.	/	.
Cn1nnnc1N=N/C(=N/Nc1ccccc1)c1ccccc1	181.9	.	.	/	.
Cc1nc(N)sc1-c1nnc(SCC(=O)Nc2ccccc2C(F)(F)F)n1C	.	.	.	141.6	.

Bioassay records from PubChem BioAssay.
